aSyn 5UTR inh – 5' untranslated region of α-synuclein, MLPCN primary screen; alpha-synuclein 5'UTR reporter, inhibitor activity; inhibition, % (tested at 7.5 µM); AID 1813; hit rate 0.82% among 300,000; in the data active = inhibition above about 60%;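 note: H4 neuroglioblastoma cells stably carrying SNCA 5'UTR luciferase fusion; 0% = DMSO wells and 100% = positive control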
TROY NFkB inh – inhibitors of TROY-dependent NF-kB signaling | Q293 LMP1-TROYcd NF-kB luciferase reporter, 4 h | inhibition, % at 10 µM | hit rate 0.98% among 360,000 | AID 1347056;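 active = compounds whose plate-normalised and pattern-corrected inhibition of the luciferase reporter signal at the single screening dose is 50% or more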
TRAIL sens C8 – caspase-8 TRAIL sensitization. NB7+C8 cells + TRAIL, ATPlite viability luminescence. inhibition (viability loss, TRAIL sensitization), % at 10 µM. hit rate 1% among 360,000. AID 624354;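 active = compounds causing at least 50% loss of cell viability in the single-dose screen, relative to plate controls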
TWEAK Fn14 block – TWEAK-Fn14 signaling inhibition. TWEAK-stimulated Fn14 reporter cells, luciferase luminescence, 8 h. inhibition, % at 10 µM. hit rate 2% among 360,000; in the data active = inhibition above about 50%
HIF-2a block – HIF-2a inhibition | 786-0 RCC cells HIF-2a reporter, luciferase luminescence, overnight | inhibition, % at 18.8 µM | AID 624352 | hit rate 0.72% among 360,000;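 active = inhibition of the luminescence signal of 40% or more relative to plate controls, in a single-dose primary screen at 18.75 µM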
HSP90 refold inh – blocks HSP90-mediated luciferase refolding in reticulocyte lysate; Rabbit reticulocyte lysate, luciferase refolding luminescence, 3 h; inhibition, % at 5.6 µM; hit rate 0.91% among 290,000; AID 1789;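 active = inhibition above the screen-wide mean plus 3 SD, computed separately per campaign, cut at about 16% in these data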;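 note: 0% = DMSO wells and 100% = 60 µM geldanamycin wells; inhibitors lower the luminescence because luciferase stays unfolded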
Numbers without * were called inactive; ? = inconclusive; . = no result shown. This is a sample that favours compounds with a hit; in the whole collection about 3.9% have one here.

SMILES | aSyn 5UTR inh | TROY NFkB inh | TRAIL sens C8 | TWEAK Fn14 block | HIF-2a block | HSP90 refold inh
Nc1ccc(-c2ccc(N)cc2)cc1 | . | -14 | -4 | -5 | -31 | .
CCCCn1nnnc1C(CCSC)N1CCC2(CC1)C(=O)NCN2c1ccccc1 (stereo not drawn) | . | 0 | 13 | 0 | 5 | .
Cc1cc(OC(=O)CCCNC(=O)OC(C)(C)C)c2c3c(c(=O)oc2c1)CCC3 | -20 | 18 | 1 | 24 | -26 | 1
Cc1ccccc1-n1c(O)c(/C=C2/C(c3ccccc3)=Nc3ccccc32)c(=O)[nH]c1=O | -43 | -30 | -3 | 56* | 64* | -3
CC(C)c1ccc(N2C(=O)NC(=O)/C(=C/C=C/c3ccco3)C2=O)cc1 | -130 | -10 | 14 | 19 | 17 | 0
CCOc1ccc(N2C(=O)/C(=C\c3cccs3)C(=O)NC2=S)cc1 | 14 | . | . | . | . | 1
COc1ccc(CNCCc2c(C)[nH]c3ccc(OC(F)(F)F)cc23)c(OC)c1 | 90* | 12 | 32 | 11 | 7 | 3
C[C@]12CC[C@@H](O)CC1=CC(=O)C1C2CC[C@]2(C)C(=O)[C@H](O)CC12 (stereo partly drawn) | . | -6 | 3 | 3 | 7 | .
Cc1ccc(S(=O)(=O)CC(=O)c2cc(C)c(OC(=O)N(C)C)c(C)c2)cc1 | 0 | -12 | -3 | -1 | -46 | 1
CCCCn1nnnc1C(CC)N1CCC2(CC1)C(=O)NCN2c1ccccc1 (stereo not drawn) | . | 0 | 3 | -10 | 2 | .
CC(=O)O[C@@]12CO[C@@H]1C[C@H](OC1OCC(O)C(O)C1O)[C@@]1(C)C(=O)[C@H](O)C3=C(C)[C@@H](OC(=O)[C@H](O)[C@@H](NC(=O)c4ccccc4)c4ccccc4)C[C@@](O)([C@@H](OC(=O)c4ccccc4)C12)C3(C)C (stereo partly drawn) | -11 | -4 | 13 | 2 | -9 | -6
C[C@@]1(CO)[C@H](O)CC[C@@]2(C)[C@H]1CC[C@H]1C[C@@H]3C[C@@]12CC[C@]3(O)CO | 73* | . | . | . | . | 0
CCOC(=O)[C@]12Cc3ccccc3[C@H]1N(CCC(=O)OC)C(=O)c1cc(OC)ccc12 | . | 28 | 0 | 31 | 15 | .
O=Cc1cn(Cc2ccc([N+](=O)[O-])cc2)c2ccccc12 | 72* | -1 | 14 | 3 | -4 | -1
O=c1[nH]c(=S)[nH]c(O)c1N=Nc1ccc2c(c1)OCCO2 | -8 | 0 | 56* | 36 | -154 | 2
C[C@H](CO)N1C[C@H](C)[C@@H](CN(C)C(=O)Oc2ccc3ccccc3c2)OCc2cn(nn2)CCCC1=O | . | 4 | 1 | -11 | 0 | .
COC1C(OC(=O)c2ccc(C)[nH]2)C(O)C(Oc2ccc3c(O)c(NC(=O)c4ccc(O)c(CC=C(C)C)c4)c(=O)oc3c2Cl)OC1(C)C (stereo not drawn) | . | 55* | 9 | 10 | -6 | -4
CC(=O)OC1C(O)C2=C3C4(C)C1C(C)(C)C(=O)CC4C3(O)C(OC(C)=O)C1(CC1C)C2=O (stereo not drawn) | . | -37 | 11 | 41 | 21 | .
C[C@@H]1O[C@@H](O[C@H]2C[C@@H](O)[C@]3(CO)[C@H]4[C@H](O)C[C@]5(C)[C@@H](C6=CC(=O)OC6)CC[C@]5(O)[C@@H]4CC[C@]3(O)C2)[C@H](O)[C@H](O)[C@H]1O | 114* | 49 | 44 | 85* | 88* | 0
O=c1[nH]c2ccccc2n1C1CCN(C(c2cccc3ccccc23)c2nnnn2Cc2ccccc2)CC1 (stereo not drawn) | . | 36 | 34 | 53* | -35 | .
CCOC(=O)[C@]12Cc3cc(OC)ccc3[C@H]1N(Cc1ccccc1)C(=O)c1cc(OC)ccc12 | . | 16 | 13 | 22 | 25 | .
N#CC(C#N)=Cc1ccc(-c2ccccc2)o1 | -2 | . | . | . | . | -2
CC1(C)CC(=O)CC(C)(C)N1O | . | -9 | -10 | -2 | 7 | .
Cc1cc(C)cc(N2C(=O)NC(=O)/C(=C\C=C\c3ccco3)C2=O)c1 | -116 | 5 | 13 | 9 | 40* | 3
CCOC(=O)[C@]12Cc3cc(OC)ccc3[C@H]1N(C1CCCCC1)C(=O)c1ccccc12 | . | 48 | 85* | 66* | 16 | .
SMILES | aSyn 5UTR inh | TROY NFkB inh | TRAIL sens C8 | TWEAK Fn14 block | HIF-2a block | HSP90 refold inh
C=CCn1c(O)c(C(C)=NCc2cc(OC)cc(OC)c2)c(=O)[nH]c1=O | 38 | -4 | 82* | 17 | 32 | -2
COC(=O)C1=Nc2ccccc2/C1=C\c1c(O)n(-c2cc(OC)ccc2OC)c(=O)[nH]c1=O | -19 | 11 | -3 | 60* | 20 | 1
CNC(=O)C[C@H]1CC[C@@H]2NC[C@H](O)COC[C@H]2O1 | . | . | 0 | . | -3 | .
Cn1c(NN=O)nc2ccccc21 | ? | 8 | 57* | -32 | -129 | -2
CC(=O)O[C@@H]1/C=C/[C@](C)(O)C[C@@H](C)C/C=C/[C@H]2[C@@H]3O[C@]3(C)[C@@H](C)[C@H]3[C@H](Cc4ccccc4)NC(=O)[C@@]312 | 114* | -37 | 23 | -52 | -43 | .
COc1ccc(-n2nnnc2C(c2cccs2)N2CCC(n3c(=O)[nH]c4ccccc43)CC2)cc1 (stereo not drawn) | . | 31 | -10 | 31 | -23 | .
Cc1ccc(-c2cc(-c3ccc(C)cc3)[n+](C)o2)cc1 | -2 | -8 | 39 | 19 | -7 | 1
CN1C(=O)C(C)(C2=CCCCC2)C(=O)NC1=S (stereo not drawn) | . | 2 | 0 | 17 | 5 | .
CCOc1ccc(N2C(=O)/C(=C/c3ccco3)C(=O)NC2=S)cc1 | 23 | -4 | -7 | 57* | 21 | 5
Cc1ccccc1-n1c(C)nc2ccsc2c1=O | 20 | 2 | 10 | 55* | 7 | .
Cc1cc(OC(=O)CCNC(=O)OC(C)(C)C)c2c3c(c(=O)oc2c1)CCC3 | -7 | 37 | 6 | 63* | -50 | 0
Cc1cccc(-n2c(O)c(/C=C3/C(c4ccccc4)=Nc4ccccc43)c(=O)[nH]c2=O)c1 | -174 | -1 | 29 | 53* | -106 | -1

Screens as filed in PubChem.
